This is an account of results in PubChem BioAssay (NCI).

About 83,000 compounds went through this panel and 20% of them were active in at least one assay; those are over-represented in the sample as a whole.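 Results are percent growth after 48 hours of single-concentration exposure. 100 means growth as in untreated cells, lower positive values show inhibition; negative values down to -100 show cell death.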 Unmarked numbers belong to inactive results. Activity calls are given as the source filed them. The calls were made as follows: active = growth percent below 10; inactive = the rest.

This assay concerns MDA-MB-468 breast. Kind of assay: NCI-60 one-dose screen, 48 h (100 = growth as untreated, 0 = no growth, -100 = all killed). Particulars: 10 µM unless noted.
On to `NC1=CSC2=N/C(=C\c3ccc(Cl)cc3)C(=O)N12`, for which the growth was 64.5%. Consider `C#CC(=O)Nc1cccc(Nc2nc3c(c(NCc4ccccc4)n2)CCCC3)c1`, for which the growth is -54.7% (active). Take `CCCCCC(=O)OCc1ccc(Cl)c(Cl)c1`: the growth was 123%.

With `O=C(Nc1ccc(N=Nc2ccccc2)cc1)c1cccc2ccccc12`, the growth is 41.9%. As to `Cc1ccc(-n2c3c(c(-c4ccccc4)c2-c2ccccc2)C2=NCCN2C=N3)cc1`, the growth was 81.8%. The result for `COC1=CC(=O)C(OC)=C(O)C1=O` reads 91.8%; that for `CC[C@@H](C(=O)[C@@H](C)[C@@H](O)[C@H](C)[C@@H]1O[C@@H]([C@@H](CC)C(=O)O)CC[C@@H]1C)C1O[C@]2(C=CC(=O)[C@]3(CC[C@@](C)([C@H]4CC[C@](O)(CC)[C@H](C)O4)O3)O2)[C@H](C)C[C@@H]1C` (some centres not stated), 18.9%; that for `Cc1ccc(-n2c(/C=C3\C(=O)Nc4ccccc43)ccc2CO)cc1`, 45.1%.

In the case of `Cc1nc2cc(-c3nn(C(C)C)c4ncnc(N)c34)ccc2o1`, the growth was -37.7% (active). Consider `C=CCN(CC=C)C(=O)[C@H](CC)[C@@H]1CC[C@@H](C)[C@@H]([C@H](C)[C@@H](O)[C@@H](C)C(=O)[C@H](CC)C2O[C@]3(C=CC(=O)[C@]4(CC[C@@](C)([C@H]5CC[C@](O)(CC)[C@H](C)O5)O4)O3)[C@H](C)C[C@@H]2C)O1` (some centres not stated), for which the growth is -17.4% (active).

Take `O=C(CC(C(=O)c1ccccc1)N1CCOCC1)c1ccccc1` (configuration not stated): the growth is 101%. With `COc1cc2nc(N3CCC[C@H](NC4=CC(=O)c5ccccc5C4=O)C3)nc(N)c2cc1OC`, the growth is -55.9% (active).

With `O=C(CCCCCCN1CC(=O)N2[C@@H](C3CCCCC3)c3[nH]c4ccccc4c3C[C@H]2C1=O)NO`, the growth is 64.3%. For the molecule `COc1ccc(C/C(C)=C(/c2ccc(OCCN3CCCCCC3)cc2)c2ccc(OC(=O)c3ccccc3)cc2)cc1`, the growth is 111%. On to `Cc1c2cnccc2c(C)c2c1oc1ccccc12`, for which the growth is 82.6%. The result for `O=C1Nc2ccccc2/C1=C/C(=N/c1nnc(-c2ccc(Cl)cc2)s1)c1ccccc1` reads 27.8%; that for `O=C(NCCCNC(=O)OCc1ccc2cccc(O)c2n1)OCc1ccc2cccc(O)c2n1`, 11.3%; that for `c1ccc(-c2ccc3c(c2)C2(CCNCC2)CN3)cc1`, 106%. Regarding `C=CC1(C)C(O[Si](C)(C)C(C)(C)C)CC2C3OC(=O)NC31c1cccc3c1[C@H](C(=O)N3C)C2(C)C` (some centres not stated), the growth was 31.3%.

In the case of `C=C1C(=O)O[C@H]2[C@H]1CC/C(Cn1cc(-c3ccc(F)cc3)nn1)=C\CC[C@@]1(C)O[C@@H]21`, the growth is -53.1% (active). The value for `O=C1c2ccccc2-c2ccccc2C1(Cl)Cl` was -86.6% (active); that for `CC/C=C\C/C=C\C[C@H](O)C/C=C1/C(=O)C=C[C@@H]1C/C=C\CCCC(=O)OC` was -51.7% (active); that for `NNc1nc(-c2cccnc2)nc2c1sc(=S)n2-c1ccccc1` was 115%.

Consider `Cc1ccc(-c2[nH][nH]c(=O)c2-c2nc3ccccc3s2)cc1`, for which the growth is 98.1%. The value for `CC(=O)c1cc2c(N)c(C(=O)Nc3cccc4ccncc34)sc2nc1C` was 71.6%.

As to `Nc1c2c(nc3ccc(Br)cc13)CC(c1ccccc1)CC2=O` (configuration not stated), the growth is -4.68% (active). The value for `O=C(/C=C/c1cccc2ccccc12)Nc1ncc(Cc2ccccc2)s1` was -14.4% (active); that for `CCOC(=O)c1cn2ncnc(Oc3ccc(NC(=O)NCCN4CCN(C)CC4)c(Cl)c3)c2c1C` was 45.4%. Take `O=C(/C=C/C12c3ccccc3C(c3ccccc31)C1C(=O)NC(=O)C12)c1ccco1` (configuration not stated): the growth was 21.8%.

`Cc1ccc2cnc(N)c(C#Cc3cncc(C(=O)Nc4ccc(CN5CCN(C)CC5)c(C(F)(F)F)c4)c3)c2c1`: the growth is -87.1% (active). The value for `CC1CN(CCO)CC(C)O1` (configuration not stated) was 108%; that for `Nc1n[nH]c2cc(F)c([C@@H]3Nc4ccc5[nH]ncc5c4[C@H]4C5CCC(C5)[C@@H]34)cc12` (some centres not stated) was -11.7% (active). Regarding `O=C1/C(=C(/c2ccccc2)N2CCOCC2)Cc2ccccc21`, the growth is -19% (active). The result for `Cn1c2c(cc(S(=O)(=O)c3ccccc3)c1=O)CCc1c-2cnn1-c1cccc(Cl)c1` reads 67%; that for `O=C1Nc2ccccc2/C1=N/N1C(=O)CN(CCCl)C1=O`, 107%; that for `CCOc1cccnc1/C=N/NC(N)=S`, 52.7%. For `O=c1oc2c(cc1-c1ccccc1)c(=O)[nH]c1ccccc12`, the growth is 105%.
